Source: PubChem BioAssay (NCATS)
Results filed as inconclusive are left out. The source made the active and inactive calls. Unless noted, calls come from the whole dose curve; as a rule, active = well fitted curve in either direction with a large enough effect (not every such curve was filed as active); inconclusive = small, poorly fitted or top-dose-only effect, or another doubt; inactive = flat fitted curve, though single readings scatter.

Key:
[1] = Primary qHTS for small molecule stabilizers of the endoplasmic reticulum resident proteome: Secreted ER Calcium Modulated Protein (SERCaMP) assay (AID 1508630; active = well fitted curve in the direction sought with a large enough effect; an effect the other way counts as inactive or inconclusive; note: % is set by controls: 0 for no effect and ±100 for the full control effect)
Outline: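 The SH-SY5Y reporter protocol was run at 3 concentrations up to 38.3 uM (primary) or 11 concentrations (follow-up): 16 h compound, 100 nM thapsigargin for 4 h, then extracellular luciferase luminescence.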

[2] = molecular target: Lysosomal acid glucosylceramidase (Homo sapiens) (UniProt P04062); assay: Glucocerebrosidase-p2 (AID 348; in the data active = potency below about 10 µM; note: potency is the fitted concentration of half-maximal effect); conditions: purified GBA, blue fluorogenic substrate, 40 min
Outline: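 Normal human glucocerebrosidase (0.2 nM) with blue fluorogenic substrate (80 uM final) in citrate/phosphate pH 5.9 with 10mM sodium taurocholate, 0.01% tween-20; 40 min RT, NaOH/glycine stop; fluorescence Ex 365/Em 440; AC50 from a titration from 0.6 nM upwards.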

[3] = AP1 Signaling Pathway (AID 357);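 note: ME-180 reporter cells stimulated with EGF at its EC50 level; % is set by controls: 0 for no effect and ±100 for the full control effect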
Outline: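 In this screen, ME-180 cells in Opti-MEM with 0.5% dialyzed FBS received EC50 EGF and compound titrations for 5 h. AP-1 reporter beta-lactamase was detected via CCF4 ratio, giving AC50 for positive and negative modulators.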

[4] = molecular target: Cytochrome P450 1A2 (Homo sapiens) (UniProt P05177); assay: p450-cyp1a2 (AID 410; calls by dose curve; note: potency is the fitted concentration of half-maximal effect;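 for activity change, negative = inhibition: -100% = full effect of reference inhibitor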)
Outline: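 Read-out is luminescence from luciferin produced by CYP1A2 demethylation of Luciferin-ME (100uM, at Km). Detection reagent stopped the 60 min NADPH-dependent reaction; signals were normalized to 57 uM furafylline.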

[5] = Stat Signaling Pathway (AID 446);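 note: ME-180 cervical cancer cells given 40 pM IL-6 alongside compound; SIE-controlled beta-lactamase reporter measured as 460/530 nm FRET emission ratio; % is set by controls: 0 for no effect and ±100 for the full control effect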
Outline: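 Overnight-plated ME-180 cells bearing a STAT Inducible Element beta-lactamase reporter; 5 h co-exposure to compound and 40 pM IL-6; values normalized to 300 pM IL-6 and 125 nM JAK inhibitor controls.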

[6] = molecular target: Glucocorticoid receptor (Homo sapiens) (UniProt P04150); assay: GR-EFC Redistribution (AID 451; calls by dose curve; note: potency is the fitted concentration of half-maximal effect); conditions: CHO-K1 GR-EFC translocation, beta-gal luminescence, 2 h
Outline: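 Translocation of GR-ED fusion to nuclear EA restores b-gal, read by luminescence after 1 h room-temperature detection. Engineered CHO-K1 biosensor cells, 1,000/well, exposed 2 h at 37 C to titrations up to 46 uM final.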

[7] = molecular target: 3',5'-cyclic-AMP phosphodiesterase 4B (Homo sapiens) (UniProt Q07343); assay: qHTS Assay for Inhibitors of PDE-IV (AID 607; active = well fitted activation curve with a large enough effect in the main read-out, with a control signal flat, not every such curve was filed as active; note: % of control where 0% means no effect)
Outline: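 Live HEK293 cells with a modified cyclic nucleotide-gated (CNG) channel report intracellular cAMP via membrane-potential dye fluorescence (ex 535/em 590 nm). Endogenous PDE-IV was targeted. Compounds were tested at up to 22.9 uM final; RO 20-1724 100 uM served as control.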

[8] = qHTS Assay for Lipid Storage Modulators (AID 1519; calls by dose curve); conditions: Drosophila S3 cells, BODIPY lipid droplet/cell ratio, laser cytometry, cells loaded with oleic acid; for activity change, negative = inhibition: at 57.5 µM (top of the series)
Outline: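 Cells seeded at 5,000 per well were treated with compounds over a concentration series and loaded with oleic acid (400 uM, as added). Lipid droplet fluorescence (488 nm excitation, 500-530 nm channel) was read by laser-scanning cytometry and normalized to 20 uM Triacsin C.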

[9] = molecular target: Glucocorticoid receptor (Homo sapiens) (UniProt P04150); assay: GR-GFP Redistribution (AID 450;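 active = compounds whose dose series gives a full or clear partial fitted curve of increased nuclear translocation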; note: potency is the fitted concentration of half-maximal effect); conditions: U2OS GR-GFP nuclear translocation, laser cytometry, 2 h
[10] = molecular target: Mitogen-activated protein kinase 10 (Mus musculus) (UniProt Q61831); assay: JNK3 AlphaScreen Assay (AID 530);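 note: kinase came from lysate of stimulated human HepG2 cells; signal reports phosphorylation of biotinylated GST-cJun 1-79 at Ser73 with 10 µM ATP; % is set by controls: 0 for no effect and ±100 for the full control effect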
Outline: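 Kinase buffer: 20 mM Tris-HCl pH 7.6, 10 mM MgCl2, 1 mM DTT, 0.1 mM Na3VO4, 0.01% Tween-20; ATP 10 uM. Substrate biotin-GST-cJun(1-79), enzyme from activated HepG2 lysates. Detection by Ser73 phospho-antibody AlphaScreen.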

[11] = molecular target: Dual specificity protein kinase CLK4 (Homo sapiens) (UniProt Q9HAZ1); assay: qHTS Assay for Inhibitors of CDC-like Kinase 4 (Kinase-Glo Assay) (AID 1770; active = well fitted curve in the direction sought with a large enough effect; an effect the other way counts as inactive or inconclusive; note: % is set by controls: 0 for no effect and ±100 for the full control effect; nearly all actives have a fitted effect of over 65% in size)
Outline: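 25 nM Clk4 with 100 uM RS repeat peptide and 1 uM ATP (final) in Tris pH7.5, 10 mM MgCl2, 4.5 h at room temperature. Remaining ATP measured by Kinase-Glo luciferase luminescence.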

[12] = molecular target: Dual specificity protein kinase CLK4 (Homo sapiens) (UniProt Q9HAZ1); assay: qHTS Assay for Inhibitors of CDC-like Kinase 4 (ADP-Glo Assay) (AID 1771; active = well fitted curve in the direction sought with a large enough effect; an effect the other way counts as inactive or inconclusive; note: % is set by controls: 0 for no effect and ±100 for the full control effect; nearly all actives have a fitted effect of over 70% in size)
Outline: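 In this ADP-Glo format, 1 uM ATP and 100 uM RS peptide served as substrates for 25 nM Clk4 in Mg2+/EGTA/DTT/Triton buffer; reactions ran 1 hr at room temperature before luminescent ADP quantification.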

[13] = molecular target: Dual specificity protein kinase CLK4 (Homo sapiens) (UniProt Q9HAZ1); assay: qHTS Assay for Inhibitors of CDC-like Kinase 4 (ADP-FP Assay) (AID 1795; active = well fitted curve in the direction sought with a large enough effect; an effect the other way counts as inactive or inconclusive;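 note: recombinant human CLK4 phosphorylating RS repeat peptide at 1 µM ATP; % is set by controls: 0 for no effect and ±100 for the full control effect; nearly all actives have a fitted effect of over 60% in size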)
Outline: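 Recombinant Clk4 (6.25 nM) phosphorylated 100 uM RS repeat peptide with 1 uM ATP in 25 mM Tris pH 7.5, 10 mM MgCl2, 0.5 mM EGTA, 2.5 mM DTT, 0.01% Triton X-100 for 1 h. ADP was detected by Transcreener ADP2 competitive fluorescence polarization after 30 min at room temperature.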

[14] = NFAT Signaling Pathway (AID 444); conditions: Jurkat NFAT-bla M1, carbachol, beta-lactamase ratio, 5 h; at 7.69 µM (top of the series)
Outline: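 Read-out: CCF4 FRET ratio (460 nm/530 nm) after 1 h RT dye loading, used for %activity and AC50 from titration series. Cells: Jurkat NFAT-β-lactamase/M1 line, treated with compound plus 1 uM carbachol for 5 h, 37 °C.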

[15] = molecular target: Cytochrome P450 2D6 (Homo sapiens) (UniProt P10635); assay: qHTS Assay for Inhibitors and Substrates of Cytochrome P450 2D6 (AID 891; active = well fitted curve in the direction sought with a large enough effect; an effect the other way counts as inactive or inconclusive; note: potency is the fitted concentration of half-maximal effect; nearly all actives have a fitted effect of over 60% in size)
Outline: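 Luminescent read-out of luciferin formed by 5 nM human CYP2D6 demethylating 30 uM Luciferin-ME EGE (Km level) over 60 min at room temperature after NADPH regeneration addition. Data normalized to full inhibition by 1.43 uM quinidine.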

[16] = system: HIV-1 nucleocapsid protein NCp7 (binding to TG oligonucleotide); assay: HIV Nucleocapsid (AID 346; call rule not given here;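 note: potency is the fitted concentration of half-maximal effect; potency is for inhibitors that block NC binding and lower polarization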); conditions: HIV-1 NC / fluorescein-TGTGTGTG probe, fluorescence polarization
Outline: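 Fluorescence polarization binding of 100 nM HIV-1 NC to 10 nM fluorescein-labelled TG4xF oligonucleotide. Buffer was Hepes pH 7.5 with 250mM NaCl, 1uM ZnCl2, TCEP and 2-mercaptoethanol. Compounds were incubated 1 hr at room temperature before the read.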

[17] = molecular target: Cytochrome P450 3A4 (Homo sapiens) (UniProt P08684); assay: qHTS Assay for Inhibitors and Substrates of Cytochrome P450 3A4 (AID 884; active = well fitted curve in the direction sought with a large enough effect; an effect the other way counts as inactive or inconclusive; note: % is set by controls: 0 for no effect and ±100 for the full control effect; nearly all actives have a fitted effect of over 50% in size)
Outline: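 Luminescent readout of luciferin produced by CYP3A4 (20 nM) dealkylation of Luciferin-PPXE, 25 uM (its KM). NADPH-driven reaction ran 60 min at RT after 10 min compound preincubation; data scaled to 57 uM ketoconazole as 100% inhibition.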

[18] = qHTS Assay for Identification of Small Molecule Agonists for Hypoxia Response Element Signaling Pathway (AID 914; active = well fitted activation curve with a large enough effect in the signal ratio, with a control signal flat, not every such curve was filed as active; the % refers to the signal ratio; note: % of control where 0% means no effect); conditions: ME-180 (cervical carcinoma) HRE-bla reporter, beta-lactamase ratio, CoCl2, 17 h; activation: stronger effect = higher value
Outline: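 Compounds in a titration series were added to ME-180 reporter cells alongside an EC50 level of CoCl2. After 17 hours, beta-lactamase activity was read as the 460nm/530nm emission ratio of CCF4, giving AC50 values.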

[19] = measured here: cell count channel max response
[20] = measured here: lipid channel max response

Sequence of Dual specificity protein kinase CLK4 (Homo sapiens) (Q9HAZ1 whole entry, looked up): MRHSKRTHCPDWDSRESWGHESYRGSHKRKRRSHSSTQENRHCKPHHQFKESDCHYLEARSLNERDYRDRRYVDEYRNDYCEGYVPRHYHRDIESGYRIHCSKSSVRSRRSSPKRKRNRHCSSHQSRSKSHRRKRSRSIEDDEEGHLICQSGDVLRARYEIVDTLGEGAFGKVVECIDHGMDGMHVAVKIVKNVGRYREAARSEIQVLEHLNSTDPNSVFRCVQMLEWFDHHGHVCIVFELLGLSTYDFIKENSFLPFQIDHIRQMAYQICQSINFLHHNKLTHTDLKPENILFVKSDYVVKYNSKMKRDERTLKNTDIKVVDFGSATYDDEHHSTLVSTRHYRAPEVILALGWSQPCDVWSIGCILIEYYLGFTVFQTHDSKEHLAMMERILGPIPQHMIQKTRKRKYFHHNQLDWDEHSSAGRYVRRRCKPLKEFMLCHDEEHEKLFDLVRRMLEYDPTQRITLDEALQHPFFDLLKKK
Sequence of Lysosomal acid glucosylceramidase (Homo sapiens) (P04062 whole entry, looked up): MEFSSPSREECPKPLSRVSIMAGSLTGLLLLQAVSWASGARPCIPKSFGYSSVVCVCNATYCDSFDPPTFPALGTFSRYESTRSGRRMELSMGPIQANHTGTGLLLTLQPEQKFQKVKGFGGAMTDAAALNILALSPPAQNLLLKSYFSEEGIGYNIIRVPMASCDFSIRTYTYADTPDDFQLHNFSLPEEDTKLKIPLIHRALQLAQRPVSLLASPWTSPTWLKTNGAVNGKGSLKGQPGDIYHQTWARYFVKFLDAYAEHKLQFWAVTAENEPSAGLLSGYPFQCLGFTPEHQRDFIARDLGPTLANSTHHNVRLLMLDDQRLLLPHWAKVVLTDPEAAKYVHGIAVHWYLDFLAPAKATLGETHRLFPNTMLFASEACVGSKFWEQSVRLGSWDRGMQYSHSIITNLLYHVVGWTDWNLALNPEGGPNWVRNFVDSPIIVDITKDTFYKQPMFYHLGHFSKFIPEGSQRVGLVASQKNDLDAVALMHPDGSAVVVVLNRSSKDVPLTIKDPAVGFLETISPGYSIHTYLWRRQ
Sequence of Glucocorticoid receptor (Homo sapiens) (P04150 whole entry, looked up, the tested form may be a part): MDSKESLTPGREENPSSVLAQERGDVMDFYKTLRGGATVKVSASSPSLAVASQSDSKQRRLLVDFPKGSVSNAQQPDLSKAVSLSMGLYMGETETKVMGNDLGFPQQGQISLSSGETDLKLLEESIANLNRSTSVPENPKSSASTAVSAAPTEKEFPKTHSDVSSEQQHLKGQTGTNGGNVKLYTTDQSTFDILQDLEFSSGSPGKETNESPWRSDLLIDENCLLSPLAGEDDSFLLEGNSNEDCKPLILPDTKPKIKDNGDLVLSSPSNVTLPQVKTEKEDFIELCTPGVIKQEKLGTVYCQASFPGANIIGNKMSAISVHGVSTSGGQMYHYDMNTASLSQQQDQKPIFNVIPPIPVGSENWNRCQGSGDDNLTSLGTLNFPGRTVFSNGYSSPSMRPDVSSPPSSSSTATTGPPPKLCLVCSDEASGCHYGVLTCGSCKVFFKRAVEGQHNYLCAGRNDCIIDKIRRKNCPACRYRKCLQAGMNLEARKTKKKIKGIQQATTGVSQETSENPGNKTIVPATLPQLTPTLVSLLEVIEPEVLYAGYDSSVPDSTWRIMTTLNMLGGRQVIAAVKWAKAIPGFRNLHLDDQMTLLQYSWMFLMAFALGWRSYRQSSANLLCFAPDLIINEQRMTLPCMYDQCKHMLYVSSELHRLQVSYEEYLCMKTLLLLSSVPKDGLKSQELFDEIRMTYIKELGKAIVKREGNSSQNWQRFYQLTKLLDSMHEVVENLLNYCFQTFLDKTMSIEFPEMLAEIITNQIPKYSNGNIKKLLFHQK
Sequence of Cytochrome P450 1A2 (Homo sapiens) (P05177 whole entry, looked up): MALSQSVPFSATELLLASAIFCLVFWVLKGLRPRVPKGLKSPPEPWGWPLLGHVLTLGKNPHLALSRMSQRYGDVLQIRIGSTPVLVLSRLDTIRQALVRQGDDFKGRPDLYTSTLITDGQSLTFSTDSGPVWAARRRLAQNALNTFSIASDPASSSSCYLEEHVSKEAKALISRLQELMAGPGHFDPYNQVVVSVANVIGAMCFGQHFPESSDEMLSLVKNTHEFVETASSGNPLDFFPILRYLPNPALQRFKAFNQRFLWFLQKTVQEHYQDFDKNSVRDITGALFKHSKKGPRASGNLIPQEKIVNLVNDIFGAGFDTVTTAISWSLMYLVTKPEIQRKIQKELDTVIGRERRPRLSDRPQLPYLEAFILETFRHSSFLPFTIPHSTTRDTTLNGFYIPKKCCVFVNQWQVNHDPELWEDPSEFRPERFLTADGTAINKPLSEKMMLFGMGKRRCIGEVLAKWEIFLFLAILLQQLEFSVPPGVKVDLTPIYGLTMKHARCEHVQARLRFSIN
Sequence of 3',5'-cyclic-AMP phosphodiesterase 4B (Homo sapiens) (Q07343 whole entry, looked up): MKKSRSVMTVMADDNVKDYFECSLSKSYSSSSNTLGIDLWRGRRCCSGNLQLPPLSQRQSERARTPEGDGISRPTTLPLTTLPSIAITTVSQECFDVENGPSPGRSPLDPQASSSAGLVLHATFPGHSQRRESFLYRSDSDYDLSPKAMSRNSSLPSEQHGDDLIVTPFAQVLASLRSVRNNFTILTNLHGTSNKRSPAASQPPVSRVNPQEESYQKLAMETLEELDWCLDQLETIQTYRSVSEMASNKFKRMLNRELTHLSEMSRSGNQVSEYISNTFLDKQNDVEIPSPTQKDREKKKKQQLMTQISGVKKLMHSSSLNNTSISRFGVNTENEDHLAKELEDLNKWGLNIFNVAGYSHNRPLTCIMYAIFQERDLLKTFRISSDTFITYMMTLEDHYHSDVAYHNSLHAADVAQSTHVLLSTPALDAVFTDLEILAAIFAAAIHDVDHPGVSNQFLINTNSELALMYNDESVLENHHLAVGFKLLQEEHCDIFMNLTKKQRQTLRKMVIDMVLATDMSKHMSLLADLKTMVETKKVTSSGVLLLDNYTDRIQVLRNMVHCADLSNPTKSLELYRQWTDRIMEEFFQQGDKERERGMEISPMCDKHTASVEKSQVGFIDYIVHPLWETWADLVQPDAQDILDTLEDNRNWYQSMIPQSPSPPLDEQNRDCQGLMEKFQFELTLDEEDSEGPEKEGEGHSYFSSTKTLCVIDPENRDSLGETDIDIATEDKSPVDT
Sequence of Cytochrome P450 3A4 (Homo sapiens) (P08684 whole entry, looked up): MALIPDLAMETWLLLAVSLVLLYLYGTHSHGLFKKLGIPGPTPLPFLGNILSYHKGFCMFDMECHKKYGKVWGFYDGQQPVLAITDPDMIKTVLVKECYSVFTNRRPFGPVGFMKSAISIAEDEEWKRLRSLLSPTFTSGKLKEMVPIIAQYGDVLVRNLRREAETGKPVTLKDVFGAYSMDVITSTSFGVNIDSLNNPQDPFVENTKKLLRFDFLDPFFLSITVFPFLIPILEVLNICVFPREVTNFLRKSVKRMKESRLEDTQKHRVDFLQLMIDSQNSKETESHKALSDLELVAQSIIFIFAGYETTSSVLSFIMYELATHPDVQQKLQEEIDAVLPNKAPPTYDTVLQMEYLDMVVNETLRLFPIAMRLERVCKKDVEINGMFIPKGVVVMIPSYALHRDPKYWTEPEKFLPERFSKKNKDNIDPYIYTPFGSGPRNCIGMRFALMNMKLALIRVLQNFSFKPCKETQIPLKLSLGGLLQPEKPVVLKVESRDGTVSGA
Sequence of Cytochrome P450 2D6 (Homo sapiens) (P10635 whole entry, looked up): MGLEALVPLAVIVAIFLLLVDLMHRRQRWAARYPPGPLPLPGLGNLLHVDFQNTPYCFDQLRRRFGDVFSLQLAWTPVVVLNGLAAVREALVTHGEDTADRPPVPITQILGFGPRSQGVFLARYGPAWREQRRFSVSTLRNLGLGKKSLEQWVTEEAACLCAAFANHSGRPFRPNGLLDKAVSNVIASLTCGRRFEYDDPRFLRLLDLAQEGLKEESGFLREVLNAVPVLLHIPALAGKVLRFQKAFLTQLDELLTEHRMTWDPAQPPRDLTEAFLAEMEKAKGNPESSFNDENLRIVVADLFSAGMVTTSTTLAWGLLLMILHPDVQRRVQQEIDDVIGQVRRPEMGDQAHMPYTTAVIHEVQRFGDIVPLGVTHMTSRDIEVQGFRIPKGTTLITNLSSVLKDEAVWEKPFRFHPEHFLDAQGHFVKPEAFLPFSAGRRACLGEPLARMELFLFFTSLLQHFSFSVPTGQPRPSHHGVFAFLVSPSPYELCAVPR

CCCOC(=O)c1cc2c(cn1)[nH]c1ccccc12
inactive: outcome [1]

COC(=O)N1CCC2(CCCN(C)C2)CC1
6.44%: max response [8, 19]
8.69%: max response [8, 20]
inactive: Potency [2] > 11.4 µM | outcome [3] | Potency [4] | outcome [5] | Potency [6] > 46 µM | Potency [7] | activity change, negative = inhibition [8] 0.789% | outcome [1]

CN1CCN(c2ncc3ncc(=O)n(C)c3n2)CC1
active: Potency [4] 12.6 µM
inactive: Potency [2] > 11.4 µM | outcome [3] | outcome [5] | Potency [9] > 9.22 µM | Potency [6] > 46 µM | outcome [10] | Potency [7] | activity change, negative = inhibition [8] 3.09% | outcome [11] | outcome [12] | outcome [13] | outcome [1]
1.21%: max response [8, 20]
-0.0774%: max response [8, 19]

CS(=O)(=O)N1CCC2(CCCN(Cc3ccncc3)C2)CC1
15.9%: max response [8, 19]
inactive: Potency [2] > 11.4 µM | outcome [3] | activity change, negative = inhibition [14] -20.7% | outcome [5] | Potency [6] > 46 µM | outcome [10] | Potency [7] | activity change, negative = inhibition [8] 6.09% | outcome [1]
25.1%: max response [8, 20]

CC(C)CN1CCC2(CC1)CCN(S(C)(=O)=O)CC2
-15.1%: max response [8, 19]
active: Potency [15] 0.794 µM
inactive: Potency [2] > 11.4 µM | outcome [3] | Potency [4] | Potency [6] > 46 µM | outcome [10] | Potency [7] | activity change, negative = inhibition [8] -1.49% | outcome [1]
-17.2%: max response [8, 20]

c1ccc(CN2CCCC3(CCNCC3)C2)cc1
inactive: Potency [2] > 11.4 µM | outcome [3] | Potency [4] | outcome [5] | Potency [6] > 46 µM | outcome [10] | Potency [7] | activity change, negative = inhibition [8] 2.49% | outcome [1]
7.81%: max response [8, 20]
3.6%: max response [8, 19]

O=C(CN1CCCCC1c1cccnc1)c1ccccc1 (stereo unspecified)
inactive: outcome [1]

CC(=O)OC[C@]12C[C@H](OC(=O)CC(C)C)C(C)=C[C@H]1O[C@H]1[C@H](O)[C@@H](OC(C)=O)[C@@]2(C)[C@]12CO2
inactive: outcome [1]

N#Cc1cccc(NC(=O)N2CC3(CCN(C(=O)Oc4ccccc4)CC3)C2)c1
-4.33%: max response [8, 19]
active: Potency [4] 15.8 µM
2.3%: max response [8, 20]
inactive: Potency [16] > 20 µM | Potency [2] > 11.4 µM | outcome [3] | activity change, negative = inhibition [14] 17.6% | outcome [5] | Potency [6] > 46 µM | outcome [10] | Potency [7] | Potency [17] | activation [18] -17.9% | activity change, negative = inhibition [8] 1.56% | outcome [1]
